# According to PubChem BioAssay (Tox21):
# Records with an inconclusive call do not appear. Calls of active or inactive are those of the source. Calls come from the whole dose curve; as a rule, active = well fitted cell-killing curve with a large enough effect in the repeat runs; inconclusive = weak or mixed curves; inactive = flat fitted curve, though single readings scatter.
# Assay: qHTS assay to identify small molecule antagonists of the estrogen receptor beta (ER-beta) signaling pathway - cell viability counter screen (AID 1259382); note: nearly all actives have a fitted effect of over 55% in size
# Settings: ER-beta-UAS-bla HEK293T viability, CellTiter-Glo luminescence, 16 h; series mostly up to 92.4 µM
# From the text: U.S. Tox21 Program National Center for Advancing Translational Sciences [NCATS] NIH Chemical Genomics Center [NCGC] U.S. Environmental Protection Agency [EPA] National Institutes of Environmental Health Sciences [NIEHS] National Toxicology Program [NTP] U.S. Food and Drug Administration [FDA] Tox21 Assay Overview: Estrogen receptor (ER), a nuclear hormone receptor, plays an important role in development, metabolic homeostasis and reproduction. Two subtypes of ER, ER-alpha and ER-beta, have similar expression patterns with some uniqueness in both types. Endocrine disrupting chemicals (EDCs) and their interactions with steroid hormone receptors like ER causes disruption of normal endocrine function. To identify the compounds that inhibit ER signaling, an ER-beta-UAS-bla GripTite cell line (Life Technologies, Madison, WI, USA) containing a beta-lactamase reporter gene under the control of an UAS response element was used to screen Tox21 10K compound library. The cytotoxicity of the Tox21 compound library against the ER-beta-bla cell line was tested in parallel by measuring the cell viability using CellTiter-Glo assay in the same wells.
# Tox21 Assay Protocol Summary: ER-beta-UAS-bla HEK293T cells were dispensed at 2,000 cells/4 uL of assay medium containing 2% charcoal stripped FBS per well into black wall/clear-bottom 1536-well plates using a Multidrop Combi (ThermoFisher Scientific, Waltham, MA) dispenser. After the assay plates were incubated at a 37C and 5% CO2 for 6 hr, 23 nL of compounds dissolved in DMSO, positive controls or DMSO only was transferred to the assay plate by a Pintool station (Kalypsys, San Diego, CA), followed by addition of 1 uL (1nM as final concentration) of 17-beta-estradiol (E2) in assay medium using a Flying Reagent Dispenser (FRD, Aurora Discovery, San Diego, CA). The plates were incubated at 37C and 5% CO2 for 16 hr. Then 1 uL of LiveBLAzer B/G FRET substrate was added using a Flying Reagent Dispenser, the plates were incubated at room temperature for 2 hours, and fluorescence intensity was measured by an Envision plate reader (PerkinElmer, Shelton, CT). For cell viability readout that measures cytotoxicity, 4 uL/well of CellTiter-Glo reagent was added into the assay plates using a FRD. After 30 min incubation at room temperature, the luminescence intensity in the plates was measured using a ViewLux (PerkinElmer) plate reader.
row,Compound,outcome
1,CCCCCCO,inactive
2,CSc1ccc(Cl)cc1,inactive
3,Cc1ccc(S(=O)(=O)N=C=O)cc1,inactive
4,O=C(O)c1ccccc1C(=O)O,inactive
5,O=c1[nH]cnc2[nH]ncc12,inactive
6,O=C(O)/C=C/C(=O)O,inactive
7,CCCCCCCCCCO,inactive
8,COCCOC(=O)c1ccccc1C(=O)OCCOC,inactive
9,c1ccc2c(c1)Cc1ccccc1-2,inactive
10,NCCCCCCN,inactive
11,N#Cc1ccccc1,inactive
12,CC(=O)OCCOC(C)=O,inactive
13,C=CCc1ccc(OC)c(OC)c1,inactive
14,Brc1ccc(Br)c(Br)c1,inactive
15,O=C(OCC1CCC2OC2C1)C1CCC2OC2C1 (stereo not given),inactive
16,CCCCCCCCCCN,inactive
17,OCc1ccccc1,inactive
18,CNC(=S)N(C)C,inactive
19,COc1ccc(N)c(C)c1,inactive
20,CC(C)CC(=O)CC(C)CC(C)C (stereo not given),inactive

row,Compound,outcome
1,COC(=O)c1cccnc1,inactive
2,CC1(C)OC[C@@H]2O[C@@]3(C(=O)O)OC(C)(C)O[C@H]3[C@@H]2O1,inactive
3,CN1C(=O)CC[C@H]1c1cccnc1,inactive
4,CC(O)CC(C)(C)O (stereo not given),inactive
5,CC1(C)CC(N)CC(C)(CN)C1 (stereo not given),inactive
6,CC(C)(Oc1ccc(CCNC(=O)c2ccc(Cl)cc2)cc1)C(=O)O,inactive
7,CCCCCCCC=O,inactive
8,CCCCC(C=O)CC (stereo not given),inactive
9,CC(C)c1cccc(C(C)C)c1,inactive
10,O=C(O)CCCCCCCCC(=O)O,inactive
11,CC(=O)CC(C)(C)O,inactive
12,CCc1ccccc1CC,inactive
13,Nc1ccc(Cl)c(N)c1,inactive
14,CC(=O)OC1CC(C)OC(C)O1 (stereo not given),inactive
15,CCOC(=O)n1ccn(C)c1=S,inactive
16,C=C(C)CNCC,inactive
17,C=C(C)[C@H]1CC=C(C)C(=O)C1,inactive
18,C[C@]12CC[C@@H]3c4ccc(O)cc4CC[C@H]3[C@@H]1C[C@@H](O)[C@@H]2O,inactive
19,CCCCCCCCCCCCCCCCO,inactive
20,NCCN1CCNCC1,inactive
